# Laboratory results as given in PubChem BioAssay AID2073 (Sanford-Burnham Center for Chemical Genomics, 2009).
# The whole screen tested about 290,000 compounds, of which about 570 (0.2%) were called active. Another 1% or so got no clear call; they are omitted. The sample holds actives, similar compounds and a random draw of the others, so the mix is not that of the screen. Cut-off read from the data, not from the text of the source: active = inhibition mostly above about 51% (no sharp cut-off); inconclusive = no clear call, values can overlap the other calls; inactive = mostly below about 53%.
# Target: Voltage-dependent N-type calcium channel subunit alpha-1B (Homo sapiens) (UniProt Q00975)
# Sequence (Q00975 whole entry, looked up): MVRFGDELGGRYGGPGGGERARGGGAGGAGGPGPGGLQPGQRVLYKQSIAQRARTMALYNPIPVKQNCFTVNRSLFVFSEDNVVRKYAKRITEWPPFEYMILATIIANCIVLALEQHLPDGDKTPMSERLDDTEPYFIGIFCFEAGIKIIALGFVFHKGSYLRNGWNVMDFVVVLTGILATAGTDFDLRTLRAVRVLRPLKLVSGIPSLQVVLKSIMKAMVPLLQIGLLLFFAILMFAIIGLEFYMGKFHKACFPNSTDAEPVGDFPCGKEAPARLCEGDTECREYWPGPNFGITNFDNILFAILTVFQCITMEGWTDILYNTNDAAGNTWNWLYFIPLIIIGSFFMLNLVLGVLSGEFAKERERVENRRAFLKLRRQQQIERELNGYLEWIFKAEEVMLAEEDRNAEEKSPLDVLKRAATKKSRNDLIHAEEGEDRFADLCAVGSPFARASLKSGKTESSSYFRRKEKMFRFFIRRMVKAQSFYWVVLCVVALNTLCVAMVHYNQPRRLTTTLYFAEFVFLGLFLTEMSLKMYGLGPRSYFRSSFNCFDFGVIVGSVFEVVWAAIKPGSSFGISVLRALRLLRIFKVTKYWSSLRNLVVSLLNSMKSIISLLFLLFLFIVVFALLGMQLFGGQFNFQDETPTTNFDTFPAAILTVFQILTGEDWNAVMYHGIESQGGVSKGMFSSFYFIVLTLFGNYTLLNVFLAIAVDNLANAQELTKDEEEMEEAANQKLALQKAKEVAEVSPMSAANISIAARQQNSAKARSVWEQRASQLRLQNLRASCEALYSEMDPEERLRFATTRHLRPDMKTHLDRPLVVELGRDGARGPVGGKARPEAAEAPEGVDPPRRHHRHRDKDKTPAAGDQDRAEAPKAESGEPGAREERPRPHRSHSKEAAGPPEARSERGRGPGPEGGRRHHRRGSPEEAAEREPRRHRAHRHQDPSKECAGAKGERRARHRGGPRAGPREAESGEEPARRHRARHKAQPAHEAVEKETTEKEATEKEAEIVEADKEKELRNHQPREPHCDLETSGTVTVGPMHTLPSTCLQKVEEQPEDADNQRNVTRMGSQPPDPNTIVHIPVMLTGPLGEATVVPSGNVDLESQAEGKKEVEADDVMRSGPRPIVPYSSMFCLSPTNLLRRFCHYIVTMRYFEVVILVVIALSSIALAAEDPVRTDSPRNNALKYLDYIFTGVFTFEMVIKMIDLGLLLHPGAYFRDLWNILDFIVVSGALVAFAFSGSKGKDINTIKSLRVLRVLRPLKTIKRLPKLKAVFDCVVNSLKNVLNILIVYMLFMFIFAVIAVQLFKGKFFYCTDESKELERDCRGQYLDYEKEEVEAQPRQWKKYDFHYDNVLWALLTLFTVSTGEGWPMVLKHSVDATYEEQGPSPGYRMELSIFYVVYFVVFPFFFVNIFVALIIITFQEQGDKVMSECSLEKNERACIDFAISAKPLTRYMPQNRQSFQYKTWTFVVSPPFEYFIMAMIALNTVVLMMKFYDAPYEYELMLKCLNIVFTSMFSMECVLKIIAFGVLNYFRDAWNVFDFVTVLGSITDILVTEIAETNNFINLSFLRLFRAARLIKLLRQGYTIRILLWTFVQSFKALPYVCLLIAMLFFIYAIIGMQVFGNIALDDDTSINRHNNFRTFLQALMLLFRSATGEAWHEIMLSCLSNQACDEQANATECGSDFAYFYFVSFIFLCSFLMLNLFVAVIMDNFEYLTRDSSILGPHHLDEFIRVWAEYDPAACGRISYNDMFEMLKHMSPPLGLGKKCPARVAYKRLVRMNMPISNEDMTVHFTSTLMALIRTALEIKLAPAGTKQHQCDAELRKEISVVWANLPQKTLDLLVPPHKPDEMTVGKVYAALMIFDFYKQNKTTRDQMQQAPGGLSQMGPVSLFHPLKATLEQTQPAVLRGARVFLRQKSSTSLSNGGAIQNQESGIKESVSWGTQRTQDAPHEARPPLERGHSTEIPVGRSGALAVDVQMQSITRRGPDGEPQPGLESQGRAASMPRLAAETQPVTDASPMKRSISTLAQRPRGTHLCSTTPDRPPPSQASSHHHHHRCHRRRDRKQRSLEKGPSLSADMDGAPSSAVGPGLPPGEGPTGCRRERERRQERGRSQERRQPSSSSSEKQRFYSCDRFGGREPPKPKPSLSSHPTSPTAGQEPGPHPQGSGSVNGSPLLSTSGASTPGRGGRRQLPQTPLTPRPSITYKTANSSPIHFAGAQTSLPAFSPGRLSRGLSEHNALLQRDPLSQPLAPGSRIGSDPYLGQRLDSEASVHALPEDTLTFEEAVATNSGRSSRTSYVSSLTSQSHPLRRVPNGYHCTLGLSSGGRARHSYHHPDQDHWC
# Experiment: disruptors of CaV2.2 binding to Mint1 – biochemical, HTRF (AID 2073)
# Details: HTRF protein-protein interaction, Mint1-CaV2.2, at 20 µM, stronger effect = higher value
# [1] = measured here: average of repeat tests
Compound,inhibition,inhibition [1] [%]
CC(C)O/C(=N\S(=O)(=O)c1ccc(Cl)cc1)c1ccccc1,3.7% (inactive),–
COc1ccc(N=C2S/C(=C\c3ccc(OCC(=O)O)cc3)C(=O)N2CCc2c[nH]c3ccccc23)cc1,35.3% (inactive),–
CC(/C=N/NC(=O)c1cc(-c2ccccc2)nc2ccccc12)=C\c1ccco1,52.6% (active),–
CC(=O)NNC(=O)c1sc(=S)n2c1[nH]c(=O)c1sccc12,46.1% (inactive),–
CCOC(=O)CSc1nnc(-c2cccnc2)n1C,0.8% (inactive),–
CCCn1cnc2cc(NC(=O)c3ccco3)ccc21,10.4% (inactive),–
CCOC(=O)CCCCCN1C(=O)c2cccc3cccc(c23)C1=O,-9.7% (inactive),–
CN1CCN(S(=O)(=O)c2cccc(C(=O)Oc3ccccc3Cl)c2)CC1,14.6% (inactive),–
CC(=O)CN1C(=O)NC(c2ccccc2)(c2ccccc2)C1=O,12.2% (inactive),–
COc1ccc(NS(=O)(=O)c2ccc3c(c2)[C@H]2C=CC[C@H]2[C@@H](c2ccc(C(=O)O)cc2)N3)cc1,20.2% (inactive),–
N#Cc1cnc(NOCc2ccc(Cl)cc2)nc1,9.4% (inactive),–
CN(C(=S)Nc1ccc(SC(F)F)cc1)c1ccc(O)cc1,56.1% (active),–
CCOC(=O)C1CCN(C(=O)Nc2ccc3nc(-c4ccco4)c(-c4ccco4)nc3c2)CC1,83.1% (active),–
Cc1cccc(OCC(=O)N/N=C/C=C/c2ccco2)c1,59.6% (inactive),16
Cc1nc2c(c(=O)n1Cc1ccco1)c1nc3ccccc3nc1n2Cc1ccccc1,50.6% (active),–
Cc1cc(C)c2nc(NC(=O)c3cccc(S(=O)(=O)N4CCc5ccccc54)c3)sc2c1,6.3% (inactive),–
CCOc1ccc(Oc2c(C)oc3cc(O)ccc3c2=O)cc1,15.1% (inactive),–
O=C(Nc1nnc(C2CC2)s1)C1CC(=O)N(c2ccc3c(c2)OCCO3)C1 (stereo unspecified),12.6% (inactive),–
CC1CN(C(=O)CCCN2C(=O)c3ccccc3C2=O)CC(C)O1 (stereo unspecified),-7.3% (inactive),–
COCCOC(=O)c1c(C)n(C)c2ccc(OC(=O)c3ccccc3F)cc12,-3.1% (inactive),–
CN(C(=O)CC1C(=O)NCCN1Cc1ccccc1F)C1CCOCC1 (stereo unspecified),16.3% (inactive),–
Cc1ccn2c(Nc3ccccc3)c(-c3ccccn3)nc2c1,21.1% (inactive),–
Cc1ccc(N=C2NC(=O)/C(=C/C=C/c3ccco3)S2)cc1C,76% (active),–

Compound,inhibition,inhibition [1] [%]
CC(C)(C)c1cc(N)on1,-7.8% (inactive),–
CC(=O)Nc1nc2c(s1)CCc1ccccc1-2,-3.5% (inactive),–
CC1(C)Cc2c(c(N3CCCC3)nc3sc4c(N5CCN(CCO)CC5)ncnc4c23)CO1,-8.9% (inactive),–
Cc1cccc(N=C2NC(=O)/C(=C/C=C/c3ccco3)S2)c1,57.2% (inactive),31.3
Cc1ccc(C(=O)N(CC(=O)NC2CCCC2)c2ccc3c(c2)OCCO3)s1,-11% (inactive),–
COc1ccc(-c2ccc(C(=O)O)o2)c([N+](=O)[O-])c1,59.6% (active),–
O=C1NN(c2cccc(Br)c2)C(=O)/C1=C/c1ccc(-c2cc([N+](=O)[O-])ccc2O)o1,61.4% (active),–
CCc1ccc2[nH]c(C(=O)Nc3ccc(Br)c(C)n3)cc2c1,5.3% (inactive),–
Cc1ccc(N2C(=O)N3[C@H](c4ccc(F)cc4)[C@@H]4C(=O)N(C5CCCCC5)C(=O)[C@@H]4[C@]3(C)C2=O)cc1,3.5% (inactive),–
CN(C)C(=O)c1ccc(NC(=O)CSc2nc3ccccc3[nH]2)cc1,-1.1% (inactive),–
CCCNC(=O)Cn1sc2nc(C)cc(C)c2c1=O,88.4% (active),–
Cc1ccc(NC(=O)CN(C)c2ccc(S(=O)(=O)N3CCCC3)cn2)cc1,-2.9% (inactive),–
O=C(Nc1ccc2c(c1)OCO2)C1CC(=O)N(c2cccc(Cl)c2)C1 (stereo unspecified),-1.9% (inactive),–
CC(Oc1ccc(F)cc1Br)c1nc2ccccc2c(=O)[nH]1 (stereo unspecified),10.2% (inactive),–
CC(C)(C)C1CCC(=NNC(=O)C(=O)NC2CCCCC2)CC1 (stereo unspecified),2.1% (inactive),–
O=C(COC(=O)c1cc(-c2ccco2)nc2ccccc12)NCc1ccccc1,25.4% (inactive),–
CCOC(=O)c1ccc(N2C(=O)c3n[nH]c(-c4ccco4)c3C2c2ccc([N+](=O)[O-])cc2)cc1 (stereo unspecified),71.1% (active),–
O=S(=O)(Nc1cc(Sc2cccc3cccnc23)c(O)c2ccccc12)c1ccc(F)cc1,-17% (inactive),–
CC(=O)Nc1ccc(NC(=O)c2cc(-c3cc(C)c(C)cc3O)n[nH]2)cc1,-5.1% (inactive),–
O=c1oc2ccccc2c2oc3cc(O)c(O)cc3c12,20% (inactive),–
Nc1nc(-c2ccc([N+](=O)[O-])cc2)cs1,35.7% (inactive),–
O=c1cc(/N=C/c2coc3cc(Br)ccc3c2=O)[nH]c(=S)[nH]1,14.4% (inactive),–
COc1ccc(CCNC(=O)C(CC(C)C)NC(N)=O)cc1 (stereo unspecified),4.9% (inactive),–

Compound,inhibition,inhibition [1] [%]
Cc1ccc(Nc2nc(-c3ccc(S(=O)(=O)N4CCCC4)cc3)cs2)cc1C,36.3% (inactive),–
O=[N+]([O-])c1ccccc1-c1ccc(/C=N/n2cnnc2)o1,-7.6% (inactive),–
O=C([C@@H]1Cc2ccccc2CN1)N1CCN(Cc2ccccc2)CC1,8.9% (inactive),–
COc1cc(C2CC(=O)N3CN(Cc4ccccc4)CSC3=C2C#N)ccc1OCc1ccccc1 (stereo unspecified),82.7% (inactive),44.4
C=C1CCC[C@]2(C)C[C@H]3OC(=O)C(CN(Cc4ccc(OC)c(OC)c4)CC(C)O)[C@H]3CC12 (stereo partly specified),6.9% (inactive),–
COc1cc2c(cc1NC(=S)NC(=O)/C=C/c1ccco1)oc1ccccc12,53.2% (active),–
Cc1ccc(N=C2NC(=O)/C(=C\c3ccco3)S2)cc1,58.4% (inactive),6.9
COc1cccc(C(C(=O)NC(C)(C)C)N(C(=O)CCC(=O)Nc2cc(C)on2)C(C)(C)C)c1OC (stereo unspecified),-7.6% (inactive),–
c1coc(CN=C2NC(=NCc3ccco3)c3ccccc32)c1,18.7% (inactive),–
O=[N+]([O-])C(=c1ccc2c(c1)N1C3=C(CCCC3)CC3CCCCC31N=2)[N+](=O)[O-] (stereo unspecified),51.6% (active),92.8
COc1ccc(Nc2nc3[nH]c(=O)cc(O)c3s2)cc1,87.5% (inactive),17.2
O=C(N/N=C/c1ccc[nH]1)c1ccc(O)cc1,38.2% (inactive),–
N#CC1=C(N)SC(N)=C(C#N)C1c1ccc([N+](=O)[O-])cc1,68.2% (inactive),5
CC1=CC(=C(C#N)C#N)C=C(C)N1Cc1ccccc1,-8.3% (inactive),–
COCc1c(C(=O)OCC(=O)NCCN2C(=O)CSC2=O)oc2ccccc12,1.8% (inactive),–
Cc1ccc(Nc2nc(=O)c3cccnc3s2)c(Br)c1,-13% (inactive),–
CCCc1cc(=O)[nH]c(SCC(=O)N2CCC(C)CC2)n1,12% (inactive),–
COC(=O)Cn1c(C)nc2c(sc3nc(C)cc(C)c32)c1=O,7.1% (inactive),–
O=C1/C(=C/c2ccco2)CCc2ccccc21,15.3% (inactive),–
C=CCN1C(=O)c2cccc3c(N4CCCCC4)ccc(c23)C1=O,53.2% (active),–
O=C1NC(=Nc2ccc(Cl)cc2)/C(=C/c2ccco2)S1,55.3% (active),–
O=C1c2ccccc2C(=O)N1C/C=C/CN1C(=O)c2ccccc2C1=O,0% (inactive),–
CCCSc1nc(N2CCOCC2)c2c(c1C#N)CC(C)(C)SC2,0.4% (inactive),–
